# Paper PMC4336329 (PLoS ONE, 2015)
# The campaign covered roughly 310,000 compounds. About 14,000 (4.5%) showed an effect of 50% or more. The effect is printed as a negative number. The entries come from a sample that favours strong results as a whole.
# Biological target: human ether-à-go-go-related gene (hERG) potassium channel (human, UniProt Q12809)
# Test: primary screen, population patch clamp on CHO cells stably expressing hERG; higher = less effect of the substance
# 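Note: peak tail current of the secondary pulse compared with the same well before compound.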
# human ether-à-go-go-related gene (hERG) potassium channel, sequence (Q12809 whole entry, looked up): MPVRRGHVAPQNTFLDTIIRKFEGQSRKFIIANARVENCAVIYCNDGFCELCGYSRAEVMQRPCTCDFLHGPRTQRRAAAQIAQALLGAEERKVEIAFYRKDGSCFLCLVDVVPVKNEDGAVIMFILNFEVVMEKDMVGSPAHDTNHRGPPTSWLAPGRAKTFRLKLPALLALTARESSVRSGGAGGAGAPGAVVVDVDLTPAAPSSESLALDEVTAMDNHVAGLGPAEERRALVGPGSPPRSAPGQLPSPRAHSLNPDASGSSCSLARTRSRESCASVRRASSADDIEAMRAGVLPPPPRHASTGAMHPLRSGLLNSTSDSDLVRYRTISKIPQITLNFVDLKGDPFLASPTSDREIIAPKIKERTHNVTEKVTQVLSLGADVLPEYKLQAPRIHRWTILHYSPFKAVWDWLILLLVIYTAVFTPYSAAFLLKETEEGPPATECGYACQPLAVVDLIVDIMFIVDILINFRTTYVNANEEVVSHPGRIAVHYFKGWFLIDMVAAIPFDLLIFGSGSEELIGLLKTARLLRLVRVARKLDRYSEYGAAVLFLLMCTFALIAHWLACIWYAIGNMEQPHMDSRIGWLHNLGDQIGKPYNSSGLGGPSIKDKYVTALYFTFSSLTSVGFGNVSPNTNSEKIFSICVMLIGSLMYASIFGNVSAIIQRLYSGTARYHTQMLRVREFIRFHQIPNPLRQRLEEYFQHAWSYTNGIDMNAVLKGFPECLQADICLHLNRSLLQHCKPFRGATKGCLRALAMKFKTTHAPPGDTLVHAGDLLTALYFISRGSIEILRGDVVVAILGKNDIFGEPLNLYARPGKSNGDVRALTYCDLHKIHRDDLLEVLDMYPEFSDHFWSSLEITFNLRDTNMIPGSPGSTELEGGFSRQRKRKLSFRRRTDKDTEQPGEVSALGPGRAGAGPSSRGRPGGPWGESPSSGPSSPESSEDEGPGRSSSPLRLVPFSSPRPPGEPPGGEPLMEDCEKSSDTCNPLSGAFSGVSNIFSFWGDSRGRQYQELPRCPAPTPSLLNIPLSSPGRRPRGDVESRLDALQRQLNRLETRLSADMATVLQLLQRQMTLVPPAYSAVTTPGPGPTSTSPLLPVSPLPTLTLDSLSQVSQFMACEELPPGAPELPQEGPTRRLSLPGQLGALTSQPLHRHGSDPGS
row,Compound,"hERG current change (%, negative = inhibition) at 10uM"
1,NC(=O)c1cccnc1OCC(F)(F)F,2.21%
2,CC(=O)Nc1ccc(C(=O)NC(C)c2ccc(-n3ccnc3)cc2)cc1 (stereo not drawn),7.74%
3,O=C(OCc1nnc(-c2ccccc2)o1)c1cc2ccccc2cc1O,8.95%
4,N#CC(C#N)C(c1ccsc1)c1c(-c2ccccc2)[nH][nH]c1=O (stereo not drawn),-3.36%
5,O=C(CC1C(=O)CCCC1=O)c1ccccc1,25.1%
6,CC1CN(CCCOc2ccc([N+](=O)[O-])cc2)CC(C)O1.O=C(O)C(=O)O (stereo not drawn),-71.6%
7,CN1CCN(c2ncnc3nc[nH]c23)CC1,18.5%
8,CC(C)CNC(=S)NC(=O)c1ccc(F)cc1,5.45%
9,Cc1cc2c(C)nc(N/N=C/c3ccc([N+](=O)[O-])cc3)nc2o1,-16.2%
10,CCOC(=O)C1CCCN(S(=O)(=O)c2ccc(C)cc2)C1 (stereo not drawn),-2.86%
11,Cc1cc(OCCCN2CCN(Cc3ccccc3)CC2)ccc1[N+](=O)[O-].O=C(O)C(=O)O,-71.5%
12,Fc1cccc(NCc2ccoc2)c1,-7.89%
13,CCOc1ccc(N2C(=O)CSC23CCCCC3)cc1,-3.56%
14,CCOc1ccc(C(=O)OCCN(C)C)cc1.Cl,-10.3%
15,O=C(N1CCN(c2ccc(F)cc2)CC1)C1(c2cccs2)CCOCC1,-33%
16,CN1CCN(S(=O)(=O)c2cccc(C(=O)Nc3sccc3C(N)=O)c2)CC1,-75.4%
17,COC(=O)C1=C(C(=O)OC)SC2(S1)C(C(=O)OC)=C(C(=O)OC)SC1=C2c2cccc(C)c2NC1(C)C,-51.6%
18,COc1ccc2c(CC(=O)Nc3cccc(S(=O)(=O)N4CCOCC4)c3)coc2c1,-32.4%
19,COc1ccc(C(=O)N2CCN(Cc3ccccn3)CC2)cc1.O=C(O)C(=O)O,-5.82%
20,S=C(Nc1ccccc1)N1CCN(Cc2ccccc2)CC1,-4.13%
21,CCCCOc1ccc(C(=O)NCC(=O)N2CC=C(c3ccccc3)CC2)cc1,16.8%
22,Nc1nc(NCc2ccccc2)n(-c2ccccc2)n1,14.9%
23,COc1ccc(CN2CCCC(C(=O)c3ccc(Cl)cc3)C2)cc1Cn1cccn1 (stereo not drawn),-83.9%
24,CCOc1cc(CN2CCCC(N3CCN(c4ccc(F)cc4)CC3)C2)ccc1OC (stereo not drawn),-62.7%
25,Fc1ccc(Cn2nnnc2C(c2cccs2)N2CCCCCC2)cc1 (stereo not drawn),-11.2%
26,O=C(C1CCCN(S(=O)(=O)c2ccc(F)cc2)C1)N1CCCC1 (stereo not drawn),5.78%
27,Cl.c1cc(Nc2ncnc3sc4c(c23)CCC4)ccn1,19.3%

row,Compound,"hERG current change (%, negative = inhibition) at 10uM"
1,CCN(CC)S(=O)(=O)c1ccc(C(=O)NCc2cccs2)cc1,-20.7%
2,Clc1ccccc1-c1nn2c(-c3ccncc3)nnc2s1,-7.89%
3,Cc1cc(C(=O)CN2CCC(C)CC2)c(C)n1-c1ccccc1F,-5.74%
4,CC1CC(C)CN(CCCCOc2ccc([N+](=O)[O-])cc2)C1.O=C(O)C(=O)O (stereo not drawn),-78.8%
5,COc1ccc(CCN2CC(C(=O)O)CC2=O)cc1OC (stereo not drawn),0.984%
6,CCc1ccc(CN(C)Cc2nc(Cc3cccc(C(F)(F)F)c3)no2)nc1,-28.1%
7,O=C1/C(=C\c2ccc([N+](=O)[O-])cc2)CCc2ccccc21,-6.6%
8,CCCCN(C(=O)NC(=O)Nc1ccccc1OC)S(C)(=O)=O,-2.42%
9,CCN(CC)CCn1c2c(c(SCC(=O)Nc3ccc(C(C)C)cc3)nc1=O)CCCC2,-68.3%
10,COc1cc2c(C(=O)O)c(C)n(C)c2cc1Br,20.3%
11,C[C@@H]1CC=C[C@H]2[C@H]1C(=O)N(Cc1ccccc1)[C@H]2c1ccc(-c2ccc(F)cc2)cc1F,-0.198%
12,Cl.O=C(/C=C/c1ccccc1)Nc1ccc(N2CCCCC2)cc1,5.7%
13,O=C(O)/C=C/c1ccccc1Oc1ccc(Cl)cc1Cl,-8.85%
14,CCC(C)[C@H]1CNC(=O)C(=O)N1CCCc1cc(OC)c(OC)c(OC)c1 (stereo partly drawn),9.16%
15,NS(=O)(=O)c1cccnc1Nc1cccc(Cl)c1Cl,-3.35%
16,C=C(C)c1cccc(C(C)(C)NC(=O)NC2CCN(Cc3ccccc3)CC2)c1.Cl,-55.5%
17,Cc1cc(CCCCCCCCc2cc(C)cc(=O)o2)oc(=O)c1,-2.63%
18,CC(=O)c1c(C)[nH]c(C(=O)COC(=O)CN(C)S(=O)(=O)c2ccc(Cl)cc2)c1C,-57.8%
19,N#Cc1ccc(CN2CCN(C(=O)c3cc(C4CC4)nn3-c3ccccc3)CC2)cc1,-57.2%
20,O=C(NCc1ccon1)C1CCC(=O)N(CCc2ccc(Cl)cc2)C1 (stereo not drawn),-37.2%
21,CCOc1ccc(OCC(=O)N2CCC3(CC2)CC(=O)c2ccccc2O3)cc1,-94.6%
22,CCN1CCN(C(=S)c2ccc(-c3ccccc3)cc2)CC1,-15.4%
23,Cc1ccc(S(=O)(=O)N(C)c2nc3ccccc3n3c(C(C)C)nnc23)cc1,-28.1%
24,COc1ccc(-n2nc(C(=O)NCC(=O)NCCCN3CC(C)CC(C)C3)c3ccccc3c2=O)cc1OC (stereo not drawn),-34%
25,COc1ccc(/C=C/C(=O)OCc2cccc([N+](=O)[O-])c2)cc1,-9.66%
26,COc1cccc(C(=O)Nc2nnc(-c3ccccc3)s2)c1OC,4.52%
27,COc1ccc(NC(=O)CC(C)CC(=O)NCc2ccc(F)cc2)c(OC)c1 (stereo not drawn),-4.08%
